Screening results deposited in PubChem BioAssay by National Center for Advancing Translational Sciences (NCATS).
This is a sample that favours compounds with a hit; in the whole collection about 21% have one here.
CHX counter: Cycloheximide Counterscreen for Small Molecule Inhibitors of Shiga Toxin; max response, %; cell reporter, cycloheximide protein synthesis inhibition counterscreen; AID 2314, 2010; hit rate 12% among 300,000; in the data active means max response mostly above about 13%, no sharp cut-off; inactive means mostly below about 14%; further: read at 38.3 µM for the half of the compounds with a filed dose
Pf growth 96h: Primary qHTS for delayed death inhibitors of the malarial parasite plastid, 96 hour incubation | P. falciparum luciferase reporter growth, 96 h | Potency, µM (series often up to 28.7 µM), actives largely listed as inhibitors | hit rate 6.9% among 320,000
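Luminescence readout: decreased luciferase signal marks inhibited growth of reporter-expressing P. falciparum in infected red cells (2% hematocrit, 0.05% parasitemia final), exposed to compound two generations (96 h, 37 C, 5% CO2).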
Shiga inhibitor: A qHTS for Small Molecule Inhibitors of Shiga Toxin; hit rate 9.2% among 290,000; AID 2315, 2010; Vero cells, Shiga toxin protein synthesis inhibition reporter; inhibition, % at 38.7 µM; in the data active means inhibition mostly above about 28%, no sharp cut-off; inactive means mostly below about 43%
SARS PLP yeast: qHTS of Yeast-based Assay for SARS-CoV PLP. hit rate 0.19% among 330,000. S. cerevisiae expressing SARS-CoV PLpro, growth rescue. Potency, µM (doses to about 32.9 µM), usual class: activators; calls by dose curve; further: nearly all actives have a fitted effect of over 55% in size
NS1 inh: qHTS Assay for Inhibitors of Influenza NS1 Protein Function; hit rate 0.4% among 270,000; Potency, µM (series often up to 46.1 µM); calls by dose curve; further: actives are rising curves; nearly all actives have a fitted effect of over 50% in size
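Growth recovery, yeast-based: influenza A NS1 expressed in S. cerevisiae causes slow growth, and suppressors are detected by OD600. The parent strain without NS1 is used as positive control.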
Pf growth 48h: Primary qHTS for delayed death inhibitors of the malarial parasite plastid, 48 hour incubation. AID 504832, 2011. hit rate 5.9% among 310,000. P. falciparum luciferase growth in erythrocytes, 48 h. Potency, µM (highest dose often 28.7 µM), hits mostly inhibitors
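A one-generation exposure of luciferase-tagged malaria parasites in RPMI 1640/Albumax erythrocyte culture, 37 C and 5% CO2. Inhibition is inferred from decreased luminescence after adding detection reagent.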
Each line names hits and unclear results; the compound was inactive in the other large screens; ! = a repeat was not active. Unless noted, the call rests on the fitted dose curve; in most records, active means well fitted inhibition curve with a large enough effect; inconclusive means small, poorly fitted or top-dose-only effect, or another doubt; inactive means no such curve, though single readings can be large or run the other way.

COc1c2c(cc3oc(=O)ccc13)OC(C)(C)C=C2	CHX counter 20, Pf growth 96h 0.0047µM, Shiga inhibitor 40
Cc1ccc(NCc2ccc([N+](=O)[O-])s2)cc1	CHX counter 25, Pf growth 96h inconclusive, Shiga inhibitor 49
COc1cccc(-c2nc(NCC3CCCO3)c3ccccc3n2)c1O (stereo not given)	none
CC(C)n1cnnc1SCC(=O)Nc1ccc(Br)cc1F	none (no result: NS1 inh)
CC(C)CNC(=O)c1c(N)n(/N=C/c2ccccn2)c2nc3ccccc3nc12	Pf growth 48h inconclusive
O=S(=O)(c1ccc(S(=O)(=O)N2CCCC2)cc1)N1CCCCC1	none
COc1cc(/C=N/NC(=S)Nc2cccc(S(=O)(=O)N(C)C)c2)cc(OC)c1O	Pf growth 96h 12µM
CCCCn1c(O)c(C(CC)=NCc2ccc(F)cc2)c(=O)[nH]c1=O	Pf growth 96h inconclusive, Pf growth 48h inconclusive
CC(C#Cc1ccc2c(c1)COc1c3ccccc3nn1-2)OC(C)(C)C (stereo not given)	none (no result: CHX counter, Shiga inhibitor, NS1 inh)
CCOC(=O)c1cccc(NC(=O)CCc2nc(-c3ccc(C)cc3)no2)c1	Pf growth 96h 1µM, Pf growth 48h 12µM
CC(C)NC(=S)N1CCN(c2ncccn2)CC1	none
O=S(=O)(Cc1ccc(Cl)cc1)N1CCN(c2ncccn2)CC1	none
CCOc1ccc2oc(C(=O)Nc3ccc(N4CCOCC4)cc3)c(C)c2c1	Pf growth 96h inconclusive (no result: SARS PLP yeast)
CC(C)C[C@@H](CO)N(Cc1ccccc1)S(=O)(=O)N(Cc1ccccc1)[C@H](CO)CC(C)C	Pf growth 96h inconclusive, Pf growth 48h 4.7µM (no result: CHX counter, Shiga inhibitor, NS1 inh)
COc1ccc(S(=O)(=O)N2CCN(CC(=O)NC3CCCC3)CC2)cc1	Pf growth 96h inconclusive
C/C(=N\N1CCCCC1)c1c(O)[nH]c(=O)[nH]c1=O	CHX counter 18, Pf growth 96h inconclusive, SARS PLP yeast inconclusive
CC(C)C[C@@]12C(=O)N(c3cccc(Cl)c3)C(=O)N1[C@H](c1ccc(Cl)cc1)[C@@H]1C(=O)N(C3CCCCC3)C(=O)[C@@H]12	Pf growth 48h inconclusive (no result: CHX counter, Shiga inhibitor, NS1 inh)
Cc1ccc(N2CCN(C(=S)Nc3ccccc3)CC2)cc1	none (no result: NS1 inh)
CCCNCC(O)COc1ccccc1C(=O)CCc1ccccc1 (stereo not given)	Pf growth 96h 3.3µM!, Pf growth 48h 1.2µM
Cc1nn(-c2ccccc2)c(C)c1/C=C/C(=O)OCC(=O)NC1CCS(=O)(=O)C1 (stereo not given)	CHX counter 16 (no result: NS1 inh)
COc1cccc(C(=O)NCC2CCCN2S(=O)(=O)c2ccccc2)c1 (stereo not given)	Pf growth 96h 12µM, Pf growth 48h inconclusive (no result: CHX counter, Shiga inhibitor, NS1 inh)
O=C(COc1ccc2ccc(=O)oc2c1)Nc1ccc2c(c1)OCCO2	CHX counter 13, NS1 inh inconclusive
Cc1cc(C)c(NC(=O)C2CC(=O)N(C(C)C)C2)c(C)c1 (stereo not given)	Pf growth 96h inconclusive
COc1ccc(NC(=O)c2cc(C)no2)cc1Cl	Pf growth 96h 3.7µM, Pf growth 48h 4.1µM
COCCNC(=O)CN(C)S(=O)(=O)c1ccc(Br)cc1	Pf growth 96h inconclusive
CCOC(=O)N1CCc2c(sc(NC(=O)Cc3ccccc3)c2C(=O)c2ccc(OC)cc2)C1	Pf growth 96h inconclusive, Pf growth 48h 5.2µM
CNC(=O)/C(C#N)=C/c1ccc(-c2ccc(Cl)cc2)o1	CHX counter 28, Pf growth 96h inconclusive, Shiga inhibitor 76
CCC(=O)N1CCN(c2ccccc2NC(=O)c2ccc(OC)c(Cl)c2)CC1	Pf growth 96h 7.4µM (no result: Pf growth 48h)
CCCCn1c(CNC(=O)c2cccs2)nc2ccccc21	Pf growth 96h 2.1µM, Pf growth 48h 5.2µM
O=C(CCCl)N1CCCC2(CCCCC2)C1	none
Cc1ccc2nc(-c3ccc(SCC(=O)Nc4nnc(C)s4)nc3)[nH]c2c1	CHX counter 69, Shiga inhibitor 51
O=C(N[C@@H](Cc1ccc(O)cc1)C(=O)O)c1cccnc1	none
Cc1ccc(S(=O)(=O)/N=C2/C=C(Sc3ncn[nH]3)C(=O)c3ccccc32)c(C)c1	CHX counter 19.4, Pf growth 48h 2.08µM
Cc1ccccc1NCc1ccc([N+](=O)[O-])s1	CHX counter 14, Pf growth 96h inconclusive
COc1ccc(C(=O)NNC(=O)c2ccc(S(=O)(=O)N3CC(C)OC(C)C3)cc2)cc1 (stereo not given)	Pf growth 96h 1.5µM (no result: NS1 inh)
CCCCOc1ccc(C2CCC(C(C)=O)C(C)C2)cc1 (stereo not given)	CHX counter 51, Shiga inhibitor 62
COc1ccc(C(=O)Oc2ccc(C(C)=O)cc2)c(OC)c1	CHX counter 29.8
COC(=O)c1cc2c(=O)c3ccccc3oc2nc1C	CHX counter 24, Shiga inhibitor 49
CCc1ccc(CCN2C(=O)c3ccccc3C2=O)nc1	CHX counter 25
Cc1csc(NC(=O)CSc2ccc(-c3ccccc3)nn2)n1	Pf growth 48h inconclusive (no result: NS1 inh)
CC(=O)c1cccc(NC(=O)Nc2nc(C)cc(C)n2)c1	Pf growth 96h inconclusive (no result: SARS PLP yeast)
Cc1ccnc(NS(=O)(=O)c2ccc(C(C)(C)C)cc2)c1	none
Cc1ccc(/C=C2\SC(=O)N(CCC(=O)N3CCN(C)CC3)C2=O)cc1	CHX counter 27, Pf growth 96h inconclusive, Shiga inhibitor 45
CCC1(c2ccc(F)cc2)NC(=O)N(CC(=O)N2CC(=O)Nc3ccccc32)C1=O (stereo not given)	Pf growth 48h inconclusive (no result: CHX counter, Shiga inhibitor, NS1 inh)
O=C1CC(/C=C/c2ccc([N+](=O)[O-])cc2)=Nc2ccccc2N1	Pf growth 96h inconclusive, NS1 inh inconclusive, Pf growth 48h inconclusive
CCCCc1cc(=O)oc2cc(C)cc(OCC(=O)N3C[C@H]4C[C@@H](C3)c3cccc(=O)n3C4)c12	Pf growth 96h inconclusive, Pf growth 48h 10.4µM
O=C(NCCc1ccccc1)c1cnc2n(c1=O)CCS2	CHX counter 34.4, Shiga inhibitor 110.9 (no result: NS1 inh)
N#C/C(=C\c1ccc(OC(=O)c2cccs2)cc1)c1nc2ccccc2[nH]1	CHX counter 57.9, Pf growth 96h inconclusive, Shiga inhibitor 144.7
Oc1ccc(-c2cn3ccccc3n2)cc1O	none (no result: Pf growth 48h)
COc1ccccc1N1CCN(C(=O)C2CCN(C(=O)c3ccc(C(C)(C)C)cc3)CC2)CC1	Pf growth 48h 4.65µM
O=C(CCc1nc(-c2ccccc2)no1)NC1CCCCCC1	none (no result: CHX counter, Shiga inhibitor, NS1 inh)
Cc1ccc(CCC(=O)Nc2ccc(C)c(C)c2)o1	CHX counter 19
Cc1nc2cc3nc(C)sc3cc2s1	CHX counter 36, Shiga inhibitor 109
CC(=O)NCCc1ccc(S(=O)(=O)N2CCOCC2)cc1	none (no result: Pf growth 96h)
